Results filed as inconclusive are left out. A number with no mark means an inactive call. Calls come from the whole dose curve; as a rule, active = well fitted inhibition curve with a large enough effect; inconclusive = small, poorly fitted or top-dose-only effect; inactive = flat fitted curve, though single readings scatter.
The molecules below were run on Zika virus NS2B-NS3 protease (assay: Primary screen GU AMC qHTS for Zika virus inhibitors (AID 1347154;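 note: 0% = no-inhibitor control and -100% = no-enzyme control; nearly all actives have a fitted effect of over 70% in size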)). Conditions: Zika NS2B-NS3 unlinked protease, AMC fluorogenic substrate; series mostly up to 54.1 µM; activity change, negative = inhibition: at the top concentration.
Method in brief: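 Unlinked Zika NS2B hydrophilic domain/NS3 protease domain noncovalent complex (25 nM final) in 10 mM Tris-HCl pH 8.0, 0.01% Tween 20, with AMC peptide substrate. Fluorescence (ex 340, em 450 nm) change over 15 min, room temperature; percent inhibition fitted to 4-parameter Hill equation.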

SMILES | activity change, negative = inhibition
C[C@H]1COc2c(C3(N)CC3)c(F)cc3c(=O)c(C(=O)O)cn1c23 | 0.638%
CC(=O)N1C[C@H](O)C[C@H]1C(=O)O | 1.65%
CCN(CC)S(=O)(=O)c1ccc(C(=O)O)cc1 | 5.45%
NC(=O)NC1NC(=O)NC1=O (centres undefined) | -2.17%
c1ccc2[nH]ccc2c1 | -0.191%
FC(F)(F)C(Cl)Br (centres undefined) | 0.176%
CC(=O)SC[C@@H](Cc1ccccc1)C(=O)NCC(=O)OCc1ccccc1 | -5.05%
O=C(NCN1CCOCC1)c1cnccn1 | -1.13%
OCC(O)CS (centres undefined) | -2.07%
O=c1[nH]c(=O)n([C@H]2C[C@H](O)[C@@H](CO)O2)cc1I | -0.616%
COC(=O)c1cccnc1 | -2.98%
CC(C)=CCC/C(C)=C/CO | -1.39%
COC(=O)c1ccc(O)cc1 | 0.569%
CC(O)CCCCn1c(=O)c2c(ncn2C)n(C)c1=O (centres undefined) | 1.56%
CC[C@H](C)[C@H](N)C(=O)O | 9.44%
CCCCOC(=O)c1ccc(N)cc1 | 0.602%
COc1cc(O)cc(O)c1 | -3.89%
CN1CC(=O)NC1=N | -0.671%
NCc1ccc(S(N)(=O)=O)cc1 | 0.561%
CC(C)c1cc2c(cc1S(=O)(=O)O)[C@@]1(C)CCC[C@@](C)(C(=O)O)[C@@H]1CC2 | -2.63%
CC(C)(C)C(=O)OCOC(=O)[C@@H]1N2C(=O)[C@@H](NC(=O)[C@H](N)c3ccccc3)[C@H]2SC1(C)C | -7.49%
CC(N)CCCC(C)(C)O (centres undefined) | -2.3%
NC(=O)c1ccc([N+](=O)[O-])cc1Cl | -3.29%
Cc1c(C)c2c(c(C)c1OC(=O)c1cccnc1)CC[C@@](C)(CCC[C@H](C)CCC[C@H](C)CCCC(C)C)O2 | -5.64%
